# Test results: the supplement of paper PMC13380429
# Experiments:
# [1] = system: Vero E6 infected with SARS-CoV-2; experiment: morphology score (similarity to uninfected cells); higher = more like uninfected cells; conditions: 24 h
# [2] = system: Vero E6 infected with SARS-CoV-2; experiment: SARS-CoV-2 infection rate relative to infected DMSO; higher = more infection, active = 60 or less; conditions: 24 h
Compound,morphology score [1],SARS-CoV-2 infection rate [2]
N#Cc1ccc(C(c2ccc(C#N)cc2)n2cncn2)cc1 [letrozole] (10 µM),0.138,102% (inactive)
C[C@@H]1CN(CCCn2c3ccccc3c3ccccc32)C[C@H](C)N1 [rimcazole] (10 µM),0.623,19.5% (active)
N=C(N)c1ccc(OCCCCCOc2ccc(C(=N)N)cc2)cc1 [pentamidine] (10 µM),0.104,109% (inactive)
C[C@H]1COc2c(C3(N)CC3)c(F)cc3c(=O)c(C(=O)O)cn1c23 [pazufloxacin] (10 µM),0.202,103% (inactive)
Nc1ncn([C@H]2C[C@H](O)[C@@H](CO)O2)c(=O)n1 [decitabine] (10 µM),0.0186,104% (inactive)
CCCN[C@H]1CCc2nc(N)sc2C1 [pramipexole] (10 µM),0.032,120% (inactive)
COc1cc(/C=C/C(N)=O)cc(OC)c1OC [cintriamide] (10 µM),-0.0883,110% (inactive)
Cc1ccccc1/N=N/c1ccc(/N=N/c2c(O)ccc3ccccc23)c(C)c1 [sudan-IV] (10 µM),0.126,92% (inactive)
CS(=O)(=O)c1ccc(Oc2cc(F)cc(C#N)c2)c2c1[C@H](O)C(F)(F)C2 (10 µM),0.0223,99% (inactive)
O=C(O)Cc1cccc(OCCCN(Cc2cccc(C(F)(F)F)c2Cl)CC(c2ccccc2)c2ccccc2)c1 (10 µM),0.267,102% (inactive)
Cc1c(N(C)CS(=O)(=O)O)c(=O)n(-c2ccccc2)n1C [metamizole] (10 µM),0.141,93.5% (inactive)
O=C(O)c1cnn(-c2nc3cc(OC(F)(F)F)c(Cl)cc3[nH]2)c1 (10 µM),0.316,88.5% (inactive)
C/C(=C\CNc1ncnc2[nH]cnc12)CO [zeatin] (10 µM),-0.0215,106% (inactive)
CN1CCCN=C1COC(=O)C(O)(c1ccccc1)C1CCCCC1 (stereo unspecified) [oxyphencyclimine] (10 µM),0.0243,101% (inactive)
Cn1cc(C2=C(c3cn(C4CCN(Cc5ccccn5)CC4)c4ccccc34)C(=O)NC2=O)c2ccccc21 [enzastaurin] (10 µM),-0.0103,112% (inactive)
Cc1ccccc1N1CCN(CCc2nnc3n2CCCC3)CC1 [dapiprazole] (10 µM),0.109,87.5% (inactive)
O=C(c1ccc(F)cc1)N1CCC[C@H](c2nc(-c3ccc(F)cc3)no2)C1 (10 µM),0.242,93.5% (inactive)
Cc1coc2c1C(=O)C(=O)c1c-2ccc2c(C)cccc12 [tanshinone-I] (10 µM),-0.0142,106% (inactive)
Cc1nnc2ccc(-c3cccc(C(F)(F)F)c3)nn12 (10 µM),-0.183,104% (inactive)
COc1cc([C@@H]2c3cc4c(cc3[C@@H](O[C@@H]3O[C@@H]5CO[C@@H](C)O[C@H]5[C@H](O)[C@H]3O)[C@H]3COC(=O)[C@H]23)OCO4)cc(OC)c1OP(=O)(O)O [etoposide-phosphate] (10 µM),0.101,94.5% (inactive)
CC[C@H](NC(=O)c1c(C)c(-c2ccccc2)nc2ccccc12)c1ccccc1 (10 µM),0.0423,101% (inactive)
CN(C)N(C)C(=O)[C@@]1(Cc2ccccc2)CCCN(C(=O)[C@@H](Cc2c[nH]c3ccccc23)NC(=O)C(C)(C)N)C1 [anamorelin] (10 µM),0.0474,98.5% (inactive)
O=c1c(O)c(-c2ccc(O)c(O)c2)oc2cc(O)cc(O)c12 [quercetin] (10 µM),0.0809,102% (inactive)
N#C/C(=C\c1cccn1S(=O)(=O)c1cccc([N+](=O)[O-])c1)S(=O)(=O)c1ccc(F)cc1 (10 µM),-0.181,109% (inactive)
CCCCOC(=O)c1ccc(N)cc1 [butamben] (10 µM),0.102,108% (inactive)
COc1cc(OC)nc(O[C@H](C(=O)O)C(OC)(c2ccccc2)c2ccccc2)n1 [darusentan] (10 µM),-0.0345,116% (inactive)
CC(C)[C@H](O)C(=O)N[C@@H](C)C(=O)N[C@@H]1C(=O)N(C)CCc2ccccc21 [semagacestat] (10 µM),0.0376,120% (inactive)
NC(=O)[C@@H](CCC(F)(F)F)N(Cc1ccc(-c2ncon2)cc1F)S(=O)(=O)c1ccc(Cl)cc1 [avagacestat] (10 µM),0.0806,108% (inactive)
